# Bioassay records (PubChem)
# CHRM1 PAM: positive allosteric modulators of human M1 muscarinic receptor; hit rate 0.088% among 360,000; AID 588819; activation, % at 3 µM; CHO-K1 hM1, Fluo-8 calcium fluorescence, ACh EC20; 0% = ACh EC20, 100% = maximal ACh; in the data active = activation above about 19%, passing the limit was not always enough
# Target sequence (P11229 whole entry, looked up): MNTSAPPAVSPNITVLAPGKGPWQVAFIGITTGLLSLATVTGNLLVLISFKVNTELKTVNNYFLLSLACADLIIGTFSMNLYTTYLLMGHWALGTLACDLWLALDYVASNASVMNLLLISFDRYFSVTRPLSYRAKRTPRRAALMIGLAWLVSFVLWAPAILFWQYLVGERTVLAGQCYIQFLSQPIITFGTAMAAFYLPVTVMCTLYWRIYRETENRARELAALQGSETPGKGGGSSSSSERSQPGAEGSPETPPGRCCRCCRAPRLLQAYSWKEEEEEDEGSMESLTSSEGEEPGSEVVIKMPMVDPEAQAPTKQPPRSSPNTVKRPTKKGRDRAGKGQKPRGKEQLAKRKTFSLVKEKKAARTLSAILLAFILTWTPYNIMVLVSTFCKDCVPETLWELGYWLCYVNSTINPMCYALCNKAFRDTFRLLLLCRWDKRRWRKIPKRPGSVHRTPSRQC
# CHRM1 agonist: activates human CHRM1 receptor. CHO-K1 hM1, Fluo-8 calcium fluorescence, agonist mode; 0% DMSO, 100% acetylcholine EC100. hit rate 0.33% among 360,000. activation, % at 3 µM;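 active = activation above the run's mean compound activation plus 3 SD, cut at about 16% in these data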;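 note: peak over basal fluorescence ratio within a 140 s kinetic read after compound addition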
# CHO-K1 Ca antag: nonselective inhibitor or artifact in parental CHO-K1 cells. ATP-induced calcium, Fluo-8 fluorescence. inhibition, % at 3 µM. hit rate 0.6% among 360,000. AID 602250;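 active = inhibition above a per-plate cutoff, the plate's mean sample inhibition plus 3 SD, cut at about 24% in these data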
# M1 ag parental: counter-screen for M1 agonists: effect in parental CHO-K1 cells. Fluo-8 calcium fluorescence; scaled to maximal ATP response, vehicle zero. activation, % at 3 µM. hit rate 0.48% among 360,000; in the data active = activation above about 15%;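 note: untransfected CHO-K1 host cells lacking M1 receptor as counterscreen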
# CHRM1 antagonist: human CHRM1 antagonism | P11229 | CHO-K1 hM1, Fluo-8 calcium fluorescence, ACh EC80 antagonist | inhibition, % at 3 µM | hit rate 1.3% among 360,000 | AID 588852;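 active = percent inhibition above its own plate's cutoff, namely the mean of that plate's compound wells plus 3 SD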;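 note: peak over basal fluorescence ratio during 140 s after agonist addition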
# CHO-K1 Ca PAM: counter-screen for M1 PAMs: effect in parental CHO-K1 cells. ATP EC20, Fluo-8 calcium fluorescence; 0% at ATP EC20, 100% at ATP max. AID 602247. hit rate 0.02% among 360,000. activation, % at 3 µM;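 active = activation above the run cutoff, the mean activation of all test compounds plus 3 SD, cut at about 40% in these data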;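 note: peak over basal fluorescence ratio in a 140 s read after ATP addition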
# Hits are given with their value; – = inactive; · = no result given; + = active, no number. Hits are enriched below; roughly 2.3% of the tested compounds scored in any of these assays.
SMILES,CHRM1 PAM,CHRM1 agonist,CHO-K1 Ca antag,M1 ag parental,CHRM1 antagonist,CHO-K1 Ca PAM
CC(=O)Nc1ccc(OCC(O)CN2C(C)CCCC2C)cc1 (stereo not drawn),–,–,32.0,–,–,–
O=[N+]([O-])c1ccc(C[n+]2cccc3c4ccccc4ccc32)cc1,–,–,–,–,–,–
O=S(=O)(c1cc(C(F)(F)F)ccc1Cl)N1CCN(c2ncnc3ccccc23)CC1,–,–,–,–,39,–
COc1cc(SC)ccc1C(=O)OCC(=O)NCCNC(=O)COC(=O)c1ccc(SC)cc1OC,–,–,–,–,–,–
Cc1cc(NC(=O)CCCn2nc([N+](=O)[O-])c(Br)c2C)no1,–,–,–,–,–,–
CCOC(=O)C1CCCN(C(=O)CSc2ccc(NC(C)=O)cc2)C1 (stereo not drawn),–,–,–,–,–,–
O[C@H]1CN(CC2CCCCC2)[C@@H](c2ccc(Cl)cc2)C[C@@H]1n1cc(C2CC2)nn1,–,–,–,–,37,–
COc1ccc(S(=O)(=O)N2CCN(C(=O)C3COc4ccccc4O3)CC2)cc1 (stereo not drawn),–,–,–,–,89,–
O=C(NCc1cccc(C(F)(F)F)c1)c1csc([C@@H]2C[C@H](O)[C@@H](CO)O2)n1,–,–,–,–,–,–
O=C1C(NS(=O)(=O)c2cccs2)=C(N2CCN(Cc3ccccc3)CC2)C(=O)c2ccccc21,–,–,–,–,31,–
COc1ccc(COc2cc(-c3cccc(OC)c3)nc3ccc(NC(=O)c4ccc(N(C)C)cc4)cc23)cc1,–,–,–,–,40,–
OC(c1cc(C(F)(F)F)nc2c(Cl)cc(Cl)cc12)C1CCCCN1 (stereo not drawn),–,–,–,17.7,–,–
Cc1ccc(/C=N/NC(=O)c2nnn(-c3nonc3N)c2-c2ccc3c(c2)OCO3)s1,–,25.0,–,21.9,–,–
CC1(C)CC(NC(=O)c2ccc(Br)o2)CC(C)(C)N1,–,–,–,–,–,–
Nc1nnnn1-c1cccc([N+](=O)[O-])c1,–,–,–,–,–,–
O=C(c1cnc(Cc2c[nH]c3ccccc23)c(I)c1)N1CCN(Cc2ccccc2)CC1,–,–,–,–,–,–
CN1CCCC(CC2Oc3ccccc3Sc3ccccc32)C1 (stereo not drawn),–,–,–,–,99.3,–
Cc1ccc([C@@H]2C[C@H]3[C@@H](CN2S(=O)(=O)c2ccc(C)cc2)C(=O)C[C@@H](c2ccccc2F)N3S(=O)(=O)c2ccc(C)cc2)cc1,–,–,–,–,–,–
COc1ccc(C(=O)CSc2nc3cccnc3n2C)cc1,–,–,28,–,–,–
COC1CC(N)C2OC(c3ccccc3)OCC2O1 (stereo not drawn),–,–,–,–,–,–
Nn1c(C2CCC2)nc2cc(Cl)ccc2c1=O,–,–,–,–,–,–
CCOc1ccccc1CN1CCCC(CNS(=O)(=O)c2ccc(OC)cc2)C1 (stereo not drawn),–,–,–,–,37.6,–
Cc1c(C(=O)NCc2ccc(C(F)(F)F)cc2)sc(=O)n1Cc1cccc(F)c1,–,37.1,–,22.7,39.2,–
Cc1cc(/C=N/n2cnnc2)c(C)n1-c1ccc(OCc2ccc(Cl)cc2Cl)cc1,–,–,43,–,–,–
COc1ccc(C(=O)C2CCCN(C3Cc4ccccc4C3)C2)c(OC)c1 (stereo not drawn),–,–,–,–,29,–
SMILES,CHRM1 PAM,CHRM1 agonist,CHO-K1 Ca antag,M1 ag parental,CHRM1 antagonist,CHO-K1 Ca PAM
O=C(O)c1ccc(CSc2nc3ccccc3c(=O)n2-c2ccccc2)cc1,–,–,–,–,–,–
CC(C)(C)C(O)(CC#CCN1CCCC1)c1ccccc1 (stereo not drawn),–,–,–,–,98.3,–
S=C(NCc1ccncc1)Nc1ccc(Cl)c(Cl)c1,–,–,–,–,–,–
COc1ccc(/C=C/C(=O)N/C(=C\c2ccco2)C(=O)NCCc2nc3ccccc3[nH]2)cc1,–,–,25.4,–,–,–
O=C(CSc1nc(=O)n(CCCN2CCOCC2)c2c1CCCC2)Nc1cccc(F)c1,–,–,–,–,29.7,–
CCCc1cc(=O)oc2cc(OC(C)C(=O)NCC3CCC(C(=O)O)CC3)ccc12 (stereo not drawn),–,–,27,–,–,–
CS(=O)(=O)c1cccc(C(=O)Nc2ccc(S(=O)(=O)N3CCCCC3)cc2)c1,–,–,–,–,–,–
O=c1c2ccc([N+](=O)[O-])cc2ncn1CCOc1ccc(Cl)cc1,–,–,–,–,44,–
O=C(CCN1CCN(CCO)CC1)Nc1ccc(OCc2ccccc2)cc1,–,–,–,–,–,–
O=C(N/N=C/c1ccccc1)c1ccc(CN2C(=O)c3cccc4cccc2c34)cc1,–,43,–,–,–,–
COc1ccc(NS(=O)(=O)c2ccc(N3CCCCC3)c(NC(=O)C(C)NC(N)=O)c2)cc1 (stereo not drawn),–,–,–,–,–,–
COc1ccc(C(CNC(=O)CNC(=O)c2cccc(C)c2)N2CCCCC2)cc1 (stereo not drawn),–,–,–,–,–,–
CC(C)C(=O)N1CCN(c2ccc(NC(=O)COc3ccccc3[N+](=O)[O-])cc2)CC1,–,–,40,–,37,–
CCS(=O)(=O)N1CCN(c2ncnc3sc(C)c(C)c23)CC1,–,–,–,–,–,–
CCN(CC)CCNCC(O)(c1ccc(Cl)cc1)c1ccc(Cl)cc1,–,–,–,–,51,–
CCN=C1SC(C(=O)Nc2cc(Cl)cc(Cl)c2)CC(=O)N1CC (stereo not drawn),–,–,–,–,–,–
Cc1ccc(S(=O)(=O)NCCNc2ccc([N+](=O)[O-])cc2)cc1,–,–,–,–,–,–
COc1ccc(S(N)(=O)=O)cc1C(=O)OCCCOC(=O)c1cc(S(N)(=O)=O)ccc1OC,–,–,–,–,–,–
CCC1(CC)CNC(=O)NC1,–,–,–,–,–,–
O=[N+]([O-])c1ccc(NN=C2CC3CCC2C3)c([N+](=O)[O-])c1 (stereo not drawn),–,–,–,–,39,–
CN(C)C1(CNC(=O)Nc2ccccc2)CCCCC1,–,–,–,–,–,–
CC(C)(C)N(CC#CCC(O)(c1ccccc1)c1ccccc1)CCO,–,–,–,–,–,–
COc1ccc(CCN=C(N)NS(=O)(=O)c2ccc(C)cc2)cc1OC,–,–,–,–,–,–
Cc1ccc(/C=N/NC(=O)c2ccc3ccccc3c2)s1,–,–,25,–,–,–
COc1ccccc1NC(=O)c1cc2c(=O)n(C)c3ccccc3c2n1C,–,–,–,–,93,–
COc1ccc(-c2csc(NC(=O)[C@H](C)N3C(=O)C4CC=CCC4C3=O)n2)cc1OC (stereo partly drawn),–,–,–,–,–,–
Cc1ccc(-c2nc3ncccc3o2)cc1NC(=O)c1cc2ccccc2o1,–,–,–,–,–,–
CC[N+](C)(C)c1cccc(O)c1,–,16.0,–,–,–,–
COc1ccc(NC(=O)NC(C)c2ccccc2)cc1 (stereo not drawn),–,–,–,–,–,–
